Inconclusive results are not listed. Activity calls are given as the source filed them. The call rests on the fitted dose curve; in most records, active means well fitted curve in the direction sought with a large enough effect; inconclusive means small, poorly fitted or top-dose-only effect, or another doubt; inactive means no such curve, though single readings can be large; an effect the other way counts as inactive or inconclusive.
Assays:
MKL-2 = test: qHTS assay to identify novel small-molecules to repurpose for Merkel cell carcinoma treatment (AID 1296009); conditions: MCC and control cell lines, CellTiter-Glo viability, 72 h; series mostly up to 46 µM; further: nearly all actives have a fitted effect of over 60% in size
Summary of the method: (§1)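 Cell viability, measured as CellTiter-Glo luminescence, was normalized between DMSO and no-cell wells. The cells had been exposed to 8- or 11-point compound dilutions for 72 hr at 37 degree celsius.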

NIH3T3 = test: as above; conditions: MCC and control cell lines, CellTiter-Glo viability, 72 h; at 44.8 µM (top of the series) unless noted
Summary of the method: as §1

UISO = test: as above; conditions: MCC and control cell lines, CellTiter-Glo viability, 72 h; series mostly up to 46 µM
Summary of the method: as §1

WaGa = test: as above; conditions: MCC and control cell lines, CellTiter-Glo viability, 72 h; series mostly up to 46 µM
Summary of the method: as §1

C33A = test: Primary qHTS to identify gynecologic anti-cancer compounds using libraries of approved drugs and bioactive compounds (AID 1345084); conditions: Gynecologic cancer cell panel viability, ATPlite luminescence, 48 h; series mostly up to 57.5 µM; further: nearly all actives have a fitted effect of over 55% in size; further: potency means the concentration at half of the fitted maximal effect
Summary of the method: (§2)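 In this quantitative HTS, cell killing is estimated from loss of ATP-dependent luciferase light. Cells see five compound concentrations over a 48 h exposure.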

CAOV3 = test: as above; conditions: Gynecologic cancer cell panel viability, ATPlite luminescence, 48 h; series mostly up to 57.5 µM
Summary of the method: as §2

CASKI = test: as above; conditions: Gynecologic cancer cell panel viability, ATPlite luminescence, 48 h; series mostly up to 57.5 µM
Summary of the method: as §2

Es-2 = test: as above; conditions: Gynecologic cancer cell panel viability, ATPlite luminescence, 48 h; series mostly up to 57.5 µM
Summary of the method: as §2

HeLa = test: as above; conditions: Gynecologic cancer cell panel viability, ATPlite luminescence, 48 h; series mostly up to 57.5 µM
Summary of the method: as §2

Hek293T = test: as above; conditions: Gynecologic cancer cell panel viability, ATPlite luminescence, 48 h, control line for the selectivity index; series mostly up to 57.5 µM
Summary of the method: as §2

JEG-3 = test: as above; conditions: Gynecologic cancer cell panel viability, ATPlite luminescence, 48 h; series mostly up to 57.5 µM
Summary of the method: as §2

OV90 = test: as above; conditions: Gynecologic cancer cell panel viability, ATPlite luminescence, 48 h; series mostly up to 57.5 µM
Summary of the method: as §2

PA-1 = test: as above; conditions: Gynecologic cancer cell panel viability, ATPlite luminescence, 48 h; series mostly up to 57.5 µM
Summary of the method: as §2

SKOV3 = test: as above; conditions: Gynecologic cancer cell panel viability, ATPlite luminescence, 48 h; series mostly up to 57.5 µM
Summary of the method: as §2

Tov-21-G = test: as above; conditions: Gynecologic cancer cell panel viability, ATPlite luminescence, 48 h; series mostly up to 57.5 µM
Summary of the method: as §2

Tov112D = test: as above; conditions: Gynecologic cancer cell panel viability, ATPlite luminescence, 48 h; series mostly up to 57.5 µM
Summary of the method: as §2

[1] = Drug repurposing screens with cells derived from glioblastoma tumor samples (AID 1345199); conditions: GBM patient neurospheres viability, ATP luminescence, 48 h; further: nearly all actives have a fitted effect of over 40% in size
Summary of the method: (§3)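 Primary testing used CD133+ neurospheres from four GBM patients, seven concentrations, 48 h exposure and ATP-based viability; confirmation added three slower-growing patient lines.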

astro = test: as above; conditions: viability, ATP luminescence, 48 h; series mostly up to 45.9 µM
Summary of the method: as §3

[2] = at 45.9 µM (top of the series), tumour line B
[3] = at 45.9 µM (top of the series), tumour line D
[4] = at 46.1 µM (top of the series), tumour line C
[5] = at 46 µM (top of the series), tumour line A
On the % scale 0 is the no-effect control and ±100 the full control effect.

CN(C)[C@@H]1C(=O)C(C(N)=O)=C(O)[C@@]2(O)C(=O)C3=C(O)c4c(O)ccc(Cl)c4[C@@H](O)[C@H]3C[C@@H]12
inactive: Potency (MKL-2) | outcome (NIH3T3) | Potency (UISO) | Potency (WaGa) | Potency (C33A) | Potency (CAOV3) | Potency (CASKI) | Potency (Es-2) | Potency (HeLa) | Potency (Hek293T) | Potency (JEG-3) | Potency (OV90) | Potency (PA-1) | Potency (SKOV3) | Potency (Tov-21-G) | Potency (Tov112D) | activity, negative = cell killing [1, 2] -11.7% | activity, negative = cell killing [1, 3] -27% | activity, negative = cell killing [1, 4] -29.4% | Potency (astro)

CSc1ccc(C(=O)c2[nH]c(=O)[nH]c2C)cc1
inactive: Potency (MKL-2) | outcome (NIH3T3) | Potency (UISO) | Potency (WaGa) | Potency (C33A) | Potency (CAOV3) | Potency (CASKI) | Potency (Es-2) | Potency (Hek293T) | Potency (JEG-3) | Potency (OV90) | Potency (PA-1) | Potency (SKOV3) | Potency (Tov-21-G) | Potency (Tov112D) | activity, negative = cell killing [1, 2] -10.8% | activity, negative = cell killing [1, 3] -20.6% | activity, negative = cell killing [1, 4] -21.1% | Potency (astro)
active: Potency (HeLa) 2 µM

OCCN1CCN(CCCN2c3ccccc3C=Cc3ccccc32)CC1
inactive: Potency (MKL-2) | outcome (NIH3T3) | Potency (UISO) | Potency (C33A) | Potency (CAOV3) | Potency (CASKI) | Potency (Es-2) | Potency (HeLa) | Potency (Hek293T) | Potency (JEG-3) | Potency (PA-1) | Potency (Tov-21-G) | Potency (Tov112D)

NCCCNCCSP(=O)(O)O
inactive: activity change, negative = cytotoxicity (MKL-2) 7.98% [at 9.22 µM] | outcome (NIH3T3) inactive [at 9.27 µM] | activity change, negative = cytotoxicity (UISO) -0.378% [at 9.22 µM] | activity change, negative = cytotoxicity (WaGa) 14.2% [at 9.22 µM] | activity change, negative = cytotoxicity (C33A) 4.43% [at 11.6 µM] | activity change, negative = cytotoxicity (CAOV3) 4.48% [at 11.6 µM] | activity change, negative = cytotoxicity (CASKI) 0.847% [at 11.6 µM] | activity change, negative = cytotoxicity (Es-2) 6.18% [at 11.6 µM] | activity change, negative = cytotoxicity (HeLa) 7.86% [at 11.6 µM] | activity change, negative = cytotoxicity (Hek293T) -0.973% [at 11.6 µM] | activity change, negative = cytotoxicity (JEG-3) -0.217% [at 11.6 µM] | activity change, negative = cytotoxicity (OV90) -0.281% [at 11.6 µM] | activity change, negative = cytotoxicity (PA-1) 1.25% [at 11.6 µM] | activity change, negative = cytotoxicity (SKOV3) 19.8% [at 11.6 µM] | activity change, negative = cytotoxicity (Tov-21-G) -2.2% [at 11.6 µM] | activity change, negative = cytotoxicity (Tov112D) 1.24% [at 11.6 µM] | activity, negative = cell killing [1, 2] -11.7% | activity, negative = cell killing [1, 3] -3.44% | activity, negative = cell killing [1, 5] -3.51% | activity, negative = cell killing [1, 4] 0.364%

CN(C)C(=O)Oc1ccc[n+](C)c1
inactive: Potency (MKL-2) | outcome (NIH3T3) | Potency (UISO) | Potency (WaGa) | Potency (C33A) | Potency (CAOV3) | Potency (CASKI) | Potency (Es-2) | Potency (HeLa) | Potency (Hek293T) | Potency (JEG-3) | Potency (OV90) | Potency (PA-1) | Potency (SKOV3) | Potency (Tov-21-G) | Potency (Tov112D) | activity, negative = cell killing [1, 2] 5.33% | activity, negative = cell killing [1, 3] -8.24% | activity, negative = cell killing [1, 5] -28.3% | activity, negative = cell killing [1, 4] -15.6% | Potency (astro)

O=C(O)CP(=O)(O)O
inactive: Potency (MKL-2) | outcome (NIH3T3) | Potency (UISO) | Potency (WaGa) | Potency (C33A) | Potency (CAOV3) | Potency (CASKI) | Potency (Es-2) | Potency (HeLa) | Potency (Hek293T) | Potency (JEG-3) | Potency (OV90) | Potency (SKOV3) | Potency (Tov-21-G) | Potency (Tov112D) | activity, negative = cell killing [1, 2] -17.9% | activity, negative = cell killing [1, 3] 13.7% | activity, negative = cell killing [1, 5] -25.2% | activity, negative = cell killing [1, 4] -15.6% | Potency (astro)

Source: PubChem BioAssay (NCATS)
